# Measured values taken from PubChem BioAssay AID488922 (Johns Hopkins Ion Channel Center, 2010).
# About 3,800 (1.2%) of roughly 310,000 compounds were called active. This is one part of a sample in which actives are shown more often than they occur.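 Rule for the calls: active = ratio B-score over 3 SD below the library mean, with starting fluorescence within 5 SD of its mean; inactive = the rest, inconclusive results apart.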
# Biological target: Potassium channel subfamily K member 9 (Homo sapiens) (UniProt Q9NPC2)
# Sequence (Q9NPC2 whole entry, looked up): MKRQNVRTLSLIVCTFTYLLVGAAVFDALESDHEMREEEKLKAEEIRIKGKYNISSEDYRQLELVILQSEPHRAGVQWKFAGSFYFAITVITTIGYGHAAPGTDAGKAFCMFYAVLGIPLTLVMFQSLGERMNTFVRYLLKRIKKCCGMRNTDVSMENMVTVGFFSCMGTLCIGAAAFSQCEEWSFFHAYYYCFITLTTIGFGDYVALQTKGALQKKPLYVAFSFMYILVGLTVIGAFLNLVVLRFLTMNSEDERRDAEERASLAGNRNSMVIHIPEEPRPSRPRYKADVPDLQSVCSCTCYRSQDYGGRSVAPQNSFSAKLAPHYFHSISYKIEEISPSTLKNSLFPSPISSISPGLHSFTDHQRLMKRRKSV
# Assay: KCNK9 potassium channel inhibitors, primary screen, HEK293 cells, thallium flux (AID 488922);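 for B-score: negative B-score means less thallium flux so channel inhibition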
# Settings: HEK293 KCNK9, FluxOR thallium flux fluorescence, at 10 µM; hits give low values
row,Structure (SMILES),B-score
1,O=C(Nc1cc(C(F)(F)F)ccc1Cl)C(=O)N1CCCCC1,inactive
2,Cc1cc(C)nc(SCC(=O)c2ccc(Cl)cc2)n1,inactive
3,CCOn1c(SC(C)C)nc2ccccc2c1=O,inactive
4,CN(C)c1ccc(/C=N/N(Cc2ccccc2)c2ccccc2)cc1,inactive
5,CCOC(=O)N1CCC(NC(=O)CN2C(=O)COc3ccc(C(C)(C)C)cc32)CC1,inactive
6,O=C(Cn1nc([N+](=O)[O-])nc1Br)NC1CCCCC1,inactive
7,O=C(c1cc(-c2ccc(O)cc2)on1)N1CCCc2ccccc21,inactive
8,COC(=O)c1ccccc1Sc1c(/C=N/OCc2ccc(Cl)cc2)c(C(F)(F)F)nn1C,inactive
9,Cc1cc([N+](=O)[O-])ccc1NC1CCCC1,inactive
10,Cc1ccc(NS(=O)(=O)c2ccc(-c3coc(C)n3)cc2)c(C)c1,inactive
11,O=C(Oc1ccc(Br)cc1C(=S)N1CCOCC1)c1cccc([N+](=O)[O-])c1,-16.4 (active)
12,O=C(COc1ccc(NC(=O)c2ccccc2[N+](=O)[O-])cc1)c1ccc(F)cc1,inactive
13,CCOc1ccc(N(C)Cc2cc(=O)oc3ccc(OC)cc23)cc1,inactive
14,O=C(COC(=O)c1ccc[nH]c1=O)Nc1ccc2c(c1)OC(F)(F)O2,inactive
15,Cc1sc2nc(CSCC(=O)NC3CCCCC3)[nH]c(=O)c2c1C,inactive
16,COC(=O)CCCC1=CC2=C(c3ccccc3)C(=O)C(C)(OC(=O)C3CCCC3)C(=O)C2=CN1c1ccc(OC)cc1 (stereo not drawn),inactive
17,O=C(CCNC(=O)c1ccc(Br)cc1)Nc1cccc(S(=O)(=O)N2CCCCC2)c1,inactive
18,CSCC[C@H](NC(=O)CCCn1nnc2ccccc2c1=O)C(=O)O,inactive
19,CCCCC(=O)NNC(=S)NC(=O)C(c1ccccc1)c1ccccc1,inactive
20,CCc1cc(=O)oc2cc(OCC(=O)N3CCCc4ccccc43)ccc12,inactive
21,COC(=O)C1=C(Nc2ccc(OC)cc2)C=C(C)C(C(=O)OC)C1c1ccc(C)cc1 (stereo not drawn),inactive
22,CC(C)OCCCNC(=O)c1ccc(C2SCC(=O)N2Cc2ccco2)cc1 (stereo not drawn),inactive
23,Nc1cc(C(F)(F)F)ccc1N1CCOCC1,inactive
24,Cc1nn(CC(=O)NCc2ccccn2)c(C)c1[N+](=O)[O-],inactive
25,Cc1cc2ccccn2c1C(=O)c1cccc(F)c1,-13.4 (active)
26,COc1ccc(C(=O)N2CCc3cc(OC)c(OC)cc3C2c2cccc([N+](=O)[O-])c2)cc1 (stereo not drawn),-15.3 (active)

row,Structure (SMILES),B-score
1,O=C(CC(NC(=O)c1ccccc1)c1ccccc1)Nc1ccc(F)c(F)c1 (stereo not drawn),-10 (active)
2,Cc1ccc(SCC2=NNC(=O)C2)cc1,inactive
3,O=C(c1ccc(Cn2cc([N+](=O)[O-])cn2)o1)N1CCCC1,inactive
4,O=C(CNCCC1=CCCCC1)Nc1ccccc1N1CCCCCC1,-8.91 (active)
5,Cc1nn(CC(=O)Nc2nc3ccccc3s2)c(C)c1[N+](=O)[O-],-10.4 (active)
6,COc1ccc(NCCc2ccccn2)cc1,inactive
7,O=C(c1cccc([N+](=O)[O-])c1)N1CCN(Cc2ccccc2)CC1,inactive
8,COC(=O)c1noc(C)c1-c1ccnn1C(=O)c1ccc(Cl)cc1,inactive
9,Oc1ccc(/C=N/Nc2nc(-c3ccccc3F)nc3ccccc23)c(O)c1,-10.4 (active)
10,Oc1ccccc1N1CCN(c2ncnc3sc(-c4ccccc4)cc23)CC1,inactive
11,O=C(Nc1ccc2c(c1)OCO2)c1sc2cc(Cl)ccc2c1Cl,inactive
12,c1ccc(-c2nc(NCc3ccco3)c3ccccc3n2)cc1,-6.58 (active)
13,COc1ccc(C(=O)Nc2ccccc2C(=O)N/N=C/c2ccc(O)c(OC)c2)cc1,-10.2 (active)
14,O=C(COC(=O)C1CC2C=CC1C2)Nc1ccccc1 (stereo not drawn),inactive
15,COc1ccc(Nc2ncnc3ccc(Br)cc23)c(OC)c1,inactive
16,CCCCC(CC)CNC(=O)C(=O)C1C(=O)Nc2ccccc21 (stereo not drawn),inactive
17,Cc1ccc(-c2cc(C(=O)N/N=C/C=C/c3ccco3)c3ccccc3n2)cc1C,inactive
18,Cc1ccc(S(=O)(=O)NC(C)C(=O)NCc2ccc(Cl)cc2)cc1 (stereo not drawn),inactive
19,CCC(c1nnnn1Cc1ccco1)N(Cc1cc2cc(OC)ccc2[nH]c1=O)C1CCCCC1 (stereo not drawn),inactive
20,O=C(Nn1c(SCc2ccc([N+](=O)[O-])cc2)nc2ccccc2c1=O)c1ccc(F)cc1,-8.82 (active)
21,COc1ccc(/C=N/NC(=O)c2ccc3c(c2)OCCO3)c(OC)c1,inactive
22,CCOC(=O)c1sc(=NC(=O)c2ccc(Br)cc2)n(C)c1C,inactive
23,Clc1ccc(COn2c(-c3ccc(Cl)cc3Cl)nc3ncccc32)cc1,-10.6 (active)
24,CC(/C=N/NC(=O)c1ccncc1)=C\c1ccco1,inactive
25,CCCCCOC(=O)C1=C(C)Nc2nnnn2C1c1ccc(OC)c(OC)c1OC (stereo not drawn),inactive
26,COc1ccc(-c2n[nH]c(C)c2-c2ccccc2OC)c(O)c1,inactive

row,Structure (SMILES),B-score
1,COc1cc(Cl)c(C)cc1NC(=O)CSc1nnc(-c2ccco2)n1CC(C)C,-10 (active)
2,O=C(CN1CCN(Cc2ccccc2)CC1)Nc1ccc(F)c(F)c1,inactive
3,O=C(C1CC1)N1CCN=C1SCc1ccc(Cl)cc1,inactive
4,C[C@H](NC(=O)c1nc[nH]c1C(=O)NCC(=O)OC(C)(C)C)C(=O)OCc1ccccc1,inactive
5,Cc1cc(C)c(S(=O)(=O)N(C)CC(=O)NCC2CCCO2)c(C)c1 (stereo not drawn),inactive
6,O=C(c1ccccc1Cl)N(Cc1ccccc1F)N1C(=O)CCCC1=O,inactive
7,O=C(COc1ccc(Cl)cc1Cl)N/N=C/c1ccccn1,-9.19 (active)
8,CCOC(=O)N1CCN(C(=O)c2ccc3c(c2)N(Cc2ccc(C)cc2)CCS3)CC1,inactive
9,CN1CCN(C2Cc3ccc(Cl)cc3Sc3ccc(F)cc32)CC1 (stereo not drawn),inactive
10,CC[C@]1(c2ccccc2OC)C(=O)N(C(=O)OC)N1C(=O)OC,inactive
11,CCOc1ccc(C2c3[nH]c4ccccc4c3CCN2Cc2cccn2-c2ncccn2)cc1 (stereo not drawn),-9.89 (active)
12,CC1CCC2(CC1)NC(=O)N(CC(=O)c1cccn1C)C2=O (stereo not drawn),inactive
13,COc1ccc(NC(=O)NN2CCN(C)CC2)c(OC)c1,inactive
14,C[C@H](NC(=O)C1CC(=O)N(c2ccc3c(c2)OCO3)C1)C(=O)NCc1ccco1 (stereo partly drawn),inactive
15,O=C(CCSCCc1ccccn1)Nc1nccs1,inactive
16,CNC(=O)C(=O)N/N=C/c1ccccn1,inactive
17,CCC1CCCCN1C(=S)Nc1ccc(C(C)=O)cc1 (stereo not drawn),inactive
18,CCCCN(C(=O)COc1ccc(NC(C)=O)cc1)C1CCS(=O)(=O)C1 (stereo not drawn),inactive
19,O=C(CN1CCN(c2ccc(F)cc2)CC1)Nc1ccccc1,inactive
20,Cc1cccc(NC(=O)c2sc3nc(N4CCOCC4)c4c(c3c2N)CCCC4)c1,inactive
21,COCCCNC(=S)N1CCN(c2nc(-c3cccc(OC)c3)cs2)CC1,inactive
22,CC(C)(C)OC(=O)NNc1c2ccccc2nc2ccccc12,inactive
23,Cc1ccc(S(=O)(=O)Cc2cc(-c3ccc(Cl)cc3)no2)cc1,inactive
24,O=S(=O)(Nc1ccccc1Br)c1cccs1,inactive
25,Cc1nn(C)c(C)c1C(C)NC(=O)c1ccc(OC2CCN(Cc3ccccn3)CC2)cc1 (stereo not drawn),inactive
26,COc1cccc(NC(=O)CN(C)CC(=O)Nc2ccc3c(c2)CCC3)c1,inactive

row,Structure (SMILES),B-score
1,C=CCn1c(SCc2ccc(C(=O)NCCO)cc2)nc2ccccc2c1=O,inactive
2,COc1ccccc1N1N=C(c2cccs2)CC1c1ccccc1 (stereo not drawn),inactive
3,COc1ccc(OC)c(CNC(=O)CCc2nc(-c3cccs3)no2)c1,inactive
4,COc1ccc2c(CC(=O)N3CCc4cc(OC)c(OC)cc4C3)coc2c1,inactive
5,CCOc1ccc(NC(=O)N(CCC(C)C)C(C)c2ccco2)cc1 (stereo not drawn),-7.13 (active)
6,O=C(/C=C/c1ccc([N+](=O)[O-])cc1)NCCSCc1ccco1,inactive
7,Cc1ccc(C(=O)N/C(=C\c2ccc(F)cc2)C(=O)NCCN2CCOCC2)cc1,inactive
8,CCCn1c(SCC(=O)Nc2ccc(C)c(S(=O)(=O)N3CCOCC3)c2)n[nH]c1=O,inactive
9,OCCCNC(c1ccccc1)c1ccc(O)cc1 (stereo not drawn),inactive
10,COc1ccc(N(CCC#N)S(=O)(=O)c2ccc(Cl)cc2)cc1,inactive
11,COc1ccc(OC)c(C(O)c2nc3ccccc3n2C)c1 (stereo not drawn),-7.74 (active)
12,COC(=O)c1cc2nc(-c3ccccc3)cc(C(F)(F)F)n2n1,inactive
13,CC(C)CC(CO)N1CCN(C(=O)c2ccc(Cl)cc2Cl)CCC1=O (stereo not drawn),inactive
14,CC1=NN(C(=O)Cc2ccc(C)cc2)C(O)(c2cccnc2)C1 (stereo not drawn),inactive
15,O=C1/C(=C/c2cccs2)CCC1C1CCCC1 (stereo not drawn),inactive
16,COC(=O)C1C(=O)NCC1c1ccc(C)cc1 (stereo not drawn),inactive
17,Oc1ccc(/C=N/N(Cc2ccccc2)c2ccccc2)cc1,-7.55 (active)
18,Cn1cc(CCC(=O)NCc2ccc3c(c2)OCO3)c2ccccc21,inactive
19,CC(CC(=O)O)CC(=O)NNC(=O)c1cccc(Br)c1 (stereo not drawn),inactive
20,CCOC(=O)Cc1cc(=O)[nH]c(/N=C(\N)Nc2ccc(OC)cc2)n1,inactive
21,Cc1ccc(S(=O)(=O)N2CCN(CC(=O)N/N=C/c3ccc(Br)s3)CC2)cc1,inactive
22,CCOC(=O)CSC1=C(C#N)C(c2ccco2)C(C(=O)OCc2ccccc2)=C(C)N1 (stereo not drawn),-7.3 (active)
23,Cn1nc(C(F)(F)F)c(C(=O)Nc2cccc(C(F)(F)F)c2)c1SCc1ccc(Cl)cc1,-7.25 (active)
24,CN(C)c1ccc(NC(=O)c2ccncc2)c2ccccc12,inactive
25,COc1ccccc1NC(=O)c1cc(Cl)nnc1Cl,inactive
